CBFb RUNX1 block: qHTS Assay for Compounds Blocking the Interaction Between CBF-beta and RUNX1 for the Treatment of Acute Myeloid Leukemia | AlphaScreen CBFb-His/RUNX1-biotin binding, biochemical | AID 1477, 2009 | Potency, µM (top dose mostly 59.8 µM), without a hit: top-dose activity, negative = inhibition, most hits filed as inhibitors | Runt-related transcription factor 1 (Homo sapiens) + Core-binding factor subunit beta … | 230,000 tested, under 10 active; note: % of control where 0% means no effect
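Read-out: AlphaScreen. Format: His-CBF-beta with biotinylated RUNX1 (30 nM each) preincubated 20 min, compound 15 min, Ni-chelate plus streptavidin beads 90 min; room temperature throughout.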
PNC assembly inh: High Content Assay for Compounds that inhibit the Assembly of the Perinucleolar Compartment | PC3M PTB-GFP, PNC prevalence imaging, 16 h; stronger effect = lower value | activity change (PNC), negative = inhibition, % at 10 µM | 140,000 tested, 3.1% active;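 active = readout at or below -70, meaning at least 70% loss of cells showing the perinucleolar compartment, a nuclear body marking cancer cells; inconclusive = readout between -30 and a set limit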;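 note: plate controls were DMSO wells for no effect and camptothecin positive control wells for full effect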
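Read-out is percentage of cells bearing a perinucleolar compartment, from automated 20x imaging of fixed, Hoechst-stained PC3M PTB-GFP cells. Cells were seeded 4 h, then exposed 16 h to compound (23 nl of library stock) in duplicate plates.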
HTT aggregate: qHTS Multiplex Assay to Identify Dual Action Probes in a Cell Model of Huntington: Aggregate Formation (GFP); 220,000 tested, 1.1% active; Potency, µM (top dose mostly 46.1 µM), inactives show at the highest dose activity change, negative = inhibition, most hits filed as inhibitors; PC12 HttQ103-GFP aggregates, Acumen cytometry, 40 h; AID 1688, 2009; note: potency is the fitted concentration of half-maximal effect; % is set by controls: 0 for no effect and ±100 for the full control effect; nearly all actives have a fitted effect of over 60% in size
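PC12/HTTQ103-GFP, ecdysone-inducible; teb 100 nM; cpd qHTS titration; GFP aggregates read on laser cytometer, Ex 488/Em 500-530 nm.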
HPGD block: qHTS Assay for Inhibitors of HPGD (15-Hydroxyprostaglandin Dehydrogenase) | purified HPGD, NADH fluorescence kinetic, PGE2 substrate | Potency, µM, for the others: at the top dose activity change, negative = inhibition, hits mostly inhibitors | 150,000 tested, 4.3% active; active = well fitted inhibition curve with a large enough effect, not every such curve was filed as active; inconclusive = small, poorly fitted or top-dose-only effect, or another doubt; inactive = no such curve, though single readings can be large or run the other way; note: potency is the fitted concentration of half-maximal effect; % is set by controls: 0 for no effect and ±100 for the full control effect
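NADH formation kinetics: reaction with 30 uM PGE2 and 1 mM NAD+ (final), 20 nM enzyme, Tris-HCl pH 8 with Tween 20, after 15 min compound preincubation at room temperature. Fluorescence change, last versus first of five reads.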
ALDH1A1 inh: qHTS Assay for Inhibitors of Aldehyde Dehydrogenase 1 (ALDH1A1); AID 1030, 2008; Purified ALDH1A1, NADH fluorescence, propionaldehyde substrate; 220,000 tested, 7.3% active; Potency, µM (doses to about 75.3 µM), without a hit: at the top dose activity, negative = inhibition, actives largely listed as inhibitors; active = well fitted inhibition curve with a large enough effect, not every such curve was filed as active; inconclusive = small, poorly fitted or top-dose-only effect, or another doubt; inactive = no such curve, though single readings can be large or run the other way;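 note: potency is the fitted concentration of half-maximal effect; plate controls were no enzyme wells and a reference inhibitor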
Target sequence (P00352 whole entry, looked up): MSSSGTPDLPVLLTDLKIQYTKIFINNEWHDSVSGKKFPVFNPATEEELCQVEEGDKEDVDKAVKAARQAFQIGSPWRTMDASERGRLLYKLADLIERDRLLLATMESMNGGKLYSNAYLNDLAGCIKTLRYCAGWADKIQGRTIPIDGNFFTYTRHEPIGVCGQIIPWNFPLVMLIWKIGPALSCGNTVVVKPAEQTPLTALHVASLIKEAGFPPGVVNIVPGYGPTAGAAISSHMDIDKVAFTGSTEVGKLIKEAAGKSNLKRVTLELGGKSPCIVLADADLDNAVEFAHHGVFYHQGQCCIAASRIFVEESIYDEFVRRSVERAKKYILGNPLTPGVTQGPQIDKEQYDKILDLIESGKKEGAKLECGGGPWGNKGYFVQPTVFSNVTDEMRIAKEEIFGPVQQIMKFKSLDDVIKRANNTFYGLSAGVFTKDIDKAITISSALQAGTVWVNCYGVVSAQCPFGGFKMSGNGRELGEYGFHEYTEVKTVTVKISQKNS
HTT cytoprotect: qHTS Multiplex Assay to Identify Dual Action Probes in a Cell Model of Huntington: Cytoprotection (ATP); PC12 HTT-Q103 induced, cytoprotection, ATP luminescence, 40 h; 230,000 tested, 0.14% active; AID 1471, 2008; Potency, µM (top dose mostly 56.4 µM), without a hit: cytoprotection (ATP increase), usual class: activators; note: potency is the fitted concentration of half-maximal effect; % of control where 0% means no effect; nearly all actives have a fitted effect of over 45% in size
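Readout: ATPlite luminescence (ATP level). Model: stable PC12, inducible Htt exon1 Q103-GFP. Inducer: tebufenozide, 100 nM final. Compounds: dose series. No G418 in medium.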
* marks the source's active call; other numbers are inactive results; u = inconclusive; x = no result shown; ! = not active in a repeat; [ ] = remark or other dose. This is a sample that favours compounds with a hit; in the whole collection about 11% have one here. Unless noted, calls come from the whole dose curve; as a rule, active = well fitted curve in the direction sought with a large enough effect; inconclusive = small, poorly fitted or top-dose-only effect, or another doubt; inactive = no such curve, though single readings can be large; an effect the other way counts as inactive or inconclusive.

SMILES	CBFb RUNX1 block	PNC assembly inh	HTT aggregate	HPGD block	ALDH1A1 inh	HTT cytoprotect
O=C(N/N=C/c1ccc(N2CCOCC2)s1)c1ccc(NS(=O)(=O)c2cccs2)cc1	-13%	x	0%[9.22 µM]	x	16µM*	-1%[10 µM]
C[N@+]1(CCC(=O)c2ccccc2)CC[C@H]2CC[C@H](C2)C1	x	x	x	-5%	-8%[13.5 µM]	-11%[10 µM]
COc1cccc2c1C(=O)c1c(O)c3c(c(O)c1C2=O)C[C@@](O)(C(C)=O)C[C@@H]3O[C@H]1C[C@H](N)[C@H](O)[C@H](C)O1	u	-115*	2.2µM*!	-15%	u	-142%
CCCCC1C(=O)N(c2ccccc2)N(c2ccc(O)cc2)C1=O (configuration not stated)	17%	x	x	u	u	2.2µM*
COc1ccc(S(=O)(=O)N2c3ccccc3OCC2c2ccccc2)cc1 (configuration not stated)	26%	-13	-20%	-1%	4%	-39%[10 µM]
O=C(CCn1cccc1)NCc1ccc2c(c1)OCO2	-12%	5	21%	20µM*	-2%	-22%
C/C(=C(/CCO)SS/C(CCO)=C(\C)N(C=O)Cc1cnc(C)nc1N)N(C=O)Cc1cnc(C)nc1N	x	x	15%	x	x	4%
CC1CCCC2(C1)NC(=S)c1c(sc3c1CCCC3)N2 (configuration not stated)	-16%	u	4%[9.22 µM]	4.5µM*	3.5µM*	u
Cc1ccc(/C=C/C(=O)N2CCN(S(=O)(=O)c3ccc(C)c(C)c3)CC2)o1	u	u	u	22µM*	3.5µM*	7%[10 µM]
COc1ccc(-c2nc3c(Br)c(N)c(Br)cc3o2)cc1	5%	-13	-7%	u	14µM*	9%
COc1cc2c(cc1OC)C(c1ccccc1)N(C(=O)c1ccco1)CC2 (configuration not stated)	-2%	38	3%	u	u	-5%
O=c1cnc2cnc(Oc3ccccc3)nc2n1Cc1ccc(F)cc1	x	x	x	-20%	u	19%
COCCCn1c2nc3ccccc3nc2c2c(=O)n(-c3ccccc3OC)cnc21	6%	16	-7%	-20%	u	-19%[0.074 µM]
Cc1ccc2nc(SC(C)C(=O)Nc3cccc([N+](=O)[O-])c3)[nH]c2c1 (configuration not stated)	4%	-84*	-6%	u	-1%	6%[10 µM]
O=C(NC(=S)Nc1cc([N+](=O)[O-])ccc1Cl)c1ccccc1	0%	17	-8%	u	8.9µM*	-19%
O=C1CC(SCCc2nc3ccccc3[nH]2)C(=O)N1c1ccc(Cl)cc1 (configuration not stated)	6%	7	10%	-5%	u	-3%
CCC[C@@H]1C[C@@]1(CCC)C(NP(=O)(c1ccccc1)c1ccccc1)c1ccc(Cl)cc1 (some centres not stated)	-15%	x	x	-15%	-14%	-234%
O=c1oc(-c2ccccc2)nc2sc3c(c12)CCCC3	7%	1	-23%	u	u	-26%
COc1ccc(/C=C/C(=O)N[C@H](C(=O)O)C(C)C)cc1	14%	x	-20%	x	-4%	-63%
CCN(CC)C(=S)SCC(=O)Nc1nc(-c2ccccc2)c(-c2ccccc2)o1	-14%	34	-6%	-10%	13µM*	4%[10 µM]
COc1ccc(C(=O)c2c(C)c3cc(C)ccc3n2CC(O)CN2CCOCC2)cc1 (configuration not stated)	0%	u	5%	-29%	11µM*	x
O=C(/C=C/c1ccc2c(c1)OCO2)c1cccs1	-8%[21.7 µM]	x	x	u	u	-21%[1.9 µM]
Cn1cc(-c2nc3cnc(Oc4ccccc4)nc3n(CCC#N)c2=O)c2ccccc21	x	x	x	-1%	-4%	u
CCCC(C)c1nnc(NC(=O)C(=O)OCC)s1 (configuration not stated)	2%	x	15%	x	7.9µM*	-13%
CC(=O)O[C@@]1(C(C)=O)CCC2C3CC(C)C4=CC(=O)CC[C@@]4(C)C3CC[C@]21C (some centres not stated)	8%	x	-4%	4%	4%	-59%
SMILES	CBFb RUNX1 block	PNC assembly inh	HTT aggregate	HPGD block	ALDH1A1 inh	HTT cytoprotect
C=C(C)C(=O)/C=C/c1ccc(Br)cc1	11%	x	x	-3%	-8%	u
c1nc(N2CCC3(CC2)OCCO3)c2[nH]cnc2n1	-2%	-113*	17%	-5%	15%	x
O=C(NNC(=S)Nc1ccc(F)cc1)c1cccc([N+](=O)[O-])c1	-3%	x	2%[9.22 µM]	x	-6%	14%[10 µM]
c1ccc(CNc2ncnc3c2cnn3-c2ccccc2)cc1	6%	22	-1%	x	-13%	-27%
Cc1ccc(C(=O)Nc2ncc(Cc3ccc(SC(F)F)cc3)s2)cc1	4%	-82*	u	-6%	0%	-71%[10 µM]
O=C(CNC(=O)Cc1ccccc1)N=Nc1c(O)n(Cc2ccc3c(c2)OCO3)c2ccccc12	-9%	u	u	x	4µM*	-5%[10 µM]
CCCCSC1=N/C(=C/c2ccsc2)C(=O)N1c1ccccc1	9%	-14	14%	-25%	u	24%[10 µM]
NNC(=O)C=C1CCN(c2ncc(C(F)(F)F)cc2Cl)CC1	-1%	38	13%	-3%	16µM*	-1%[10 µM]
CCCCNc1nc(C)nc2c1nc(-c1ccccc1)n2CC(C)(C)CN(C)C	19%	x	x	u	u	-13%
CCOC(=O)CCCc1sc(N)nc1-c1[nH]c(=O)[nH]c1C	-12%	15	-21%	32µM*	13µM*	-12%
CCCCn1cnc2c(oc3nc4c(cc32)CCCC4)c1=O	11%	x	-12%[9.22 µM]	x	1.3µM*	-28%[10 µM]
O=C(O)CCCNS(=O)(=O)c1ccc2ccccc2c1	-2%	41	-6%	-14%	3.2µM*	-19%
COc1ccc(C(=O)NC(=S)Nc2ccc(N3CCCC3)cc2)cc1	-24%	x	13%	x	10µM*	x

Bioassay records from PubChem.
